From PubChem BioAssay (NCATS) come the findings set out here.

Values joined by “and” are separate entries in the source; they are usually repeats but may differ in a detail not shown here. Identical values can stand only once. Inconclusive results are not listed. Active and inactive are the calls of the source. Calls follow the shape of the dose curve; as a rule, active = well fitted cell-killing curve with a large enough effect; inconclusive = small, poorly fitted or top-dose-only effect, or effect the other way; inactive = no such curve, though single readings can be large or run the other way.
Potency is read from the fitted curve at half-maximal effect.

The nature of the experiment: Viability qHTS for spleen associated tyrosine kinase inhibitor (SYKi) drug resistant MV4-11 cells (AID 1963824). Also: nearly all actives have a fitted effect of over 35% in size. The note with it: SYKi-resistant MV4-11 viability, CellTiter-Glo, 72 h; series mostly up to 45 µM; viability, % of control: at the top concentration. In short, it runs like this: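 SYK inhibitor-resistant MV4-11 AML cells, 500 per well, added to predispensed compounds and incubated 72 hr at 37 C, 5% CO2. Viability measured by CellTiter-Glo luminescence after 10 min at room temperature.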
Background: qHTS replaces the single test concentration by a dilution series.
`CCC(=O)O[C@H]1[C@H](O[C@@H]2[C@@H](C)[C@H](O[C@H]3C[C@@](C)(OC)[C@@H](O)[C@H](C)O3)[C@@H](C)C(=O)O[C@H](CC)[C@@](C)(O)[C@H](O)[C@@H](C)C(=O)[C@H](C)C[C@@]2(C)O)O[C@H](C)C[C@@H]1N(C)C`: the “viability, % of control” value was 78.7% (inactive). The same measure, in the same setting: then `CC(=O)OCC(=O)[C@@]1(O)CC[C@H]2[C@@H]3CCC4=CC(=O)CC[C@]4(C)[C@H]3C(=O)C[C@@]21C`, with 102% (inactive); and `O=c1[nH]c2ccccc2c(=O)n1CCCl`, with 86.1% (inactive).

With `C[C@H](NC(=O)c1c(N)nn2cccnc12)c1cc2cccc(C#Cc3cnn(C)c3)c2c(=O)n1-c1ccccc1`, the Potency is 7.23 µM (active). On to `O=C1NC(=O)C(c2c[nH]c3ccccc23)=C1c1c[nH]c2ccccc12`, for which the Potency is 1.16 µM (active). Same read-out and setting: then `CNC(=O)[C@H](Cc1c[nH]c2ccccc12)NC(=O)[C@@H](CC(=O)NO)CC(C)C`, with 10.5 µM (active). `Nc1nc(F)nc2c1ncn2C1OC(COP(=O)(O)O)C(O)C1O` (stereo not given): the Potency was 14.8 µM (active).

For the compound `COc1cc(C(=O)N2CCCCCCC2)cc(OC)c1OC`, the “viability, % of control” value was 68.7% (inactive). Turning to `O=C(O)[C@@H]1[C@H]2C[C@H]3c4[nH]c5ccccc5c4CCN3C[C@@H]2CC[C@@H]1O`, the Potency was 5.96 µM (active). `O=C(O)C(S)C(S)C(=O)O` (stereo not given): the “viability, % of control” value was 77.4% (inactive).

`COc1ccccc1OCC(O)CO` (stereo not given): the “viability, % of control” value was 89.6% (inactive). For the compound `CN(C)Cc1ccc(S(=O)(=O)n2ccc(/C=C/C(=O)NO)c2)cc1`, the Potency is 2.35 µM (active). In the case of `CNC1(C)C2CCC(C2)C1(C)C` (stereo not given), the “viability, % of control” value is 78.2% (inactive). Regarding `CC(C)n1c(/C=C/[C@H](O)C[C@H](O)CC(=O)O)c(-c2ccc(F)cc2)c2ccccc21`, the Potency is 1.32 µM (active).

`CCc1cc(C(N)=O)ccc1-n1nc(C(C)C)c2c(-n3cnc(-c4cnn(C)c4)c3)ccnc21`: the Potency was 0.59 µM (active). In the case of `COc1c(C)c2c(c(O)c1C/C=C(\C)CCC(=O)O)C(=O)OC2`, the Potency was 473 nM (active) and 934 nM (active). Consider `CC(=O)Nc1ccc(OCCOCCOc2ccc(NC(C)=O)cc2)cc1`, for which the “viability, % of control” value was 43.7% (inactive). Take `Cc1ccc([N+](=O)[O-])cc1S(=O)(=O)N(C)/N=C/c1cnc2ccc(Br)cn12`: the Potency was 16.4 nM (active) and 46.8 nM (active). Regarding `Nc1nc(F)nc2c1ncn2[C@@H]1O[C@H](COP(=O)(O)O)[C@@H](O)[C@@H]1O`, the Potency is 14.8 µM (active). In the case of `CO[C@H]1O[C@@H]2O[C@@]3(C)CC[C@H]4[C@H](C)CC[C@@H]([C@H]1C)[C@@]24OO3`, the Potency is 0.934 µM (active). `NC(=O)N/N=C/c1ccc([N+](=O)[O-])o1`: the Potency was 21.7 µM (active). Consider `C[C@@H](OC[C@@]1(c2ccccc2)CC[C@]2(CCC(=O)N2)CN1)c1cc(C(F)(F)F)cc(C(F)(F)F)c1`, for which the Potency is 7.42 µM (active).

With `Cn1cc[nH]c1=S`, the “viability, % of control” value is 82.4% (inactive).

Consider `CCN(CC)C(C)CN1c2ccccc2Sc2ccccc21` (stereo not given), for which the “viability, % of control” value was 74.8% (inactive). Still for that read-out and setting: the same measure for `CCN(Cc1ccncc1)C(=O)C(CO)c1ccccc1` (stereo not given): 92% (inactive); for `CCN(CC)CCc1nc(-c2ccccc2)no1`: 87.1% (inactive); for `CC1=C(CC(=O)O)c2cc(F)ccc2/C1=C\c1ccc(S(C)=O)cc1` (stereo not given): 89.9% (inactive). On to `C[C@@H]1CC(=O)Nc2cccc(-c3cnn(C(C)(C)C)c3)c2N1`, for which the Potency was 11.8 µM (active). On to `Cc1c(NC(=O)c2cc(C(N)=O)nc3cc(F)ccc23)c(C(F)(F)F)nn1Cc1ccc(C#N)cc1`, for which the “viability, % of control” value is 72.7% [at 17.3 µM] (inactive). As for `C[C@@H](O)[C@@H](C)Oc1nc(Nc2ccc(S(=N)(=O)C3CC3)cc2)ncc1C(F)(F)F` (stereo not given in full), the Potency was 11.8 µM (active).

For `CC[C@H](Nc1ncnc2nc[nH]c12)c1oc2ccccc2c(=O)c1-c1cccc(F)c1`, the Potency was 14.8 µM (active).

For `CN(C)C[C@@H]1CCn2cc(c3ccccc32)C2=C(C(=O)NC2=O)c2cn(c3ccccc23)CCO1`, the Potency was 0.417 µM (active). On the same count and under the same terms, the same measure for `Cc1ccc(S(=O)(=O)Cc2nc(-c3ccc(C(=O)NCc4cccnc4)cc3)oc2C)cc1`: 0.0105 µM (active); for `C[C@H]1C[C@H]2[C@@H]3CCC4=CC(=O)C=C[C@]4(C)[C@H]3C(=O)C[C@]2(C)[C@@]1(O)C(=O)CO`: “inactive”; for `NC(=O)c1cccc2c(NC(CN3CCC3)c3ccc(Cl)c(C(F)(F)F)c3)ncnc12` (stereo not given): 2.35 µM (active). On to `O=C(O)CCC(=O)Nc1ccc(S(=O)(=O)Nc2nccs2)cc1`, for which the “viability, % of control” value was 76.3% (inactive). As for `O=C(CCCCCCC(=O)N/N=C/c1ccc(N(c2ccccc2)c2ccccc2)cc1)NO`, the Potency is 4.17 µM (active). As to `COc1cc(C(=S)N2CCOCC2)cc(OC)c1OC`, the “viability, % of control” value was 107% (inactive). Regarding `CCOC(=O)CCNc1cc(N2CCc3ccccc3CC2)nc(-c2ccccn2)n1`, the Potency was 5.25 µM (active). For the compound `CCC1=C[C@@H]2CN(C1)Cc1c([nH]c3ccccc13)[C@@](C(=O)OC)(c1cc3c(cc1OC)N(C)[C@H]1[C@@](O)(C(=O)OC)[C@H](OC(C)=O)[C@]4(CC)C=CCN5CC[C@]31[C@@H]54)C2`, the Potency is 7.5 nM (active) and 64.5 nM (active).
